Most compounds without a hit are left out; they make up all but 1.2% or so of the library.
NR5A2 inv ag: NR5A2 inverse agonism in reporter assay; O00482; HEK293T StAR-luciferase reporter, LRH-1 transfected, 24 h; inhibition, % at 3.6 µM; 360,000 compounds, 0.13% hits;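 active = inhibition above the mean inhibition of all tested compounds plus 3 SD, cut at about 73% in these data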;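 note: 0% = DMSO wells and 100% = reporter-only cells lacking LRH-1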
NCOA2 inhibitor: human SRC2 (NCOA2) inhibition; Q15596; HEK293 GAL4-SRC2 luciferase reporter, luminescence; inhibition, % at 9 µM; 370,000 compounds, 0.17% hits; AID 651957;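 active = inhibition above the mean inhibition of all tested compounds plus 3 SD, set per campaign, cut at about 52% in these data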;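 note: 0% = DMSO treated cells and 100% = cells given Gossypol at 36 µM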
SRC1 inh: inhibits human SRC1 coactivator; Q15788; HEK293 GAL4-SRC1 luciferase reporter, luminescence; inhibition, % at 3.6 µM; 360,000 compounds, 0.12% hits; AID 588354;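 active = inhibition above the campaign mean plus 3 SD, with each screening campaign given its own cutoff, cut at about 60% in these data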;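 note: 0% = DMSO treated cells and 100% = gossypol at 36 µM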
Gli-Sufu block: antagonists of Gli-Sufu signaling | Sufu-KO-LIGHT fibroblasts, Gli luciferase reporter luminescence | inhibition, % at 5 µM | 340,000 compounds, 0.74% hits | AID 588413;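 active = inhibition above about 55%, limit read from the data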;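 note: 0% = DMSO-treated cells and 100% = wells with medium but no cells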
SRC3 inh: inhibitors of human steroid receptor coactivator 3 (SRC3) | Q9Y6Q9 | HEK293 GAL4-SRC3 luciferase reporter, luminescence | inhibition, % at 3.6 µM | 360,000 compounds, 0.17% hits;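 active = inhibition above a per-campaign cutoff, the mean of all compounds plus 3 SD, cut at about 60% in these data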;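 note: 0% = DMSO-treated cells and 100% = gossypol-treated cells at 36 µM; higher means less SRC3-driven luciferase light from the GAL4 reporter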
Target sequence (Q9Y6Q9 whole entry, looked up, the tested form may be a part): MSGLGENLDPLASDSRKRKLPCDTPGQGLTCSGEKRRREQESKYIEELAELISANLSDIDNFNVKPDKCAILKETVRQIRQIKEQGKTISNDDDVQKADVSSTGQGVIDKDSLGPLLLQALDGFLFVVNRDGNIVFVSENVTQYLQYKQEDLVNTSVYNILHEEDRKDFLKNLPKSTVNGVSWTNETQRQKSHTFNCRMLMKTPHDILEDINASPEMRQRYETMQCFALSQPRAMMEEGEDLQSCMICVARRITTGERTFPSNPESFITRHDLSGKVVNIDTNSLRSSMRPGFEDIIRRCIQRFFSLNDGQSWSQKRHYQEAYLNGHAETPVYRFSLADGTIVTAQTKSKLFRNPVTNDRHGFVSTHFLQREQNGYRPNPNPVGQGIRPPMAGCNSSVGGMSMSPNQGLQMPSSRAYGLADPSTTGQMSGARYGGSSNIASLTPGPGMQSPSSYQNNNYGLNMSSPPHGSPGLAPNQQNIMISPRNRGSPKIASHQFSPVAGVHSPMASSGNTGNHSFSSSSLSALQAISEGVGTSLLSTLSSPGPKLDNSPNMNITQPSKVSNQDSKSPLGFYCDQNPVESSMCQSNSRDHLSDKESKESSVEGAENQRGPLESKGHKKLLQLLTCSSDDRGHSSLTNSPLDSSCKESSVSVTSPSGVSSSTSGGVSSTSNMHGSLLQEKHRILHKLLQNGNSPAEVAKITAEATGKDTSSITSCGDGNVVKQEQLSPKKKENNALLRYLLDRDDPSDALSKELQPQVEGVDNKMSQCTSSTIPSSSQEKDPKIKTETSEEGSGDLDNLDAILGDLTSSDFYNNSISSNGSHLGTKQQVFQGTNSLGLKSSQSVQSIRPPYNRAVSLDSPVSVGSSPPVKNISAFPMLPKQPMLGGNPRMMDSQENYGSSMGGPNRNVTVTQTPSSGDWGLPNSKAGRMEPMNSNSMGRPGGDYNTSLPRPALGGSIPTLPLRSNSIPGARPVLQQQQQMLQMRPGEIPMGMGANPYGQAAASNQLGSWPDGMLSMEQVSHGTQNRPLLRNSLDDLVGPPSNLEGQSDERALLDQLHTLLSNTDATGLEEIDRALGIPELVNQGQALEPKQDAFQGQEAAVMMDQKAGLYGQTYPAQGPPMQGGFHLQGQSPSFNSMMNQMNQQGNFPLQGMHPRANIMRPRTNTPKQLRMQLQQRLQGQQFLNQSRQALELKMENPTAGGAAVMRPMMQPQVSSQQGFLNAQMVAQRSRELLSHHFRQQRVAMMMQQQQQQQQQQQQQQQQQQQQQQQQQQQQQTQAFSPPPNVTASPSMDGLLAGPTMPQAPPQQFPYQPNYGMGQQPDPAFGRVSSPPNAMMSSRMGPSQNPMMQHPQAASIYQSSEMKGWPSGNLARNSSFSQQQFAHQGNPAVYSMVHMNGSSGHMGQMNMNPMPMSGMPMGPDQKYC
NR2F2 inh: NR2F2 (human) inhibition, primary screen. 370,000 compounds, 0.7% hits. inhibition, % at 8.6 µM. HEK293T NGFI-A luciferase reporter, luminescence. P24468;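 active = inhibition above a per-plate cutoff, mean inhibition of test wells between control levels plus 3 SD, cut at about 38% in these data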;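 note: cells cotransfected with COUP-TFII expression vector driving the NGFI-A reporter; 0% = median of COUP-TF2 test wells and 100% = reporter-only cells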
VP16 Luc counter: inhibits VP16 reporter, flagging COUP-TFII antagonist hits. shares compounds with NR2F2 inh. HEK293 Gal4-VP16 luciferase reporter, luminescence. inhibition, % at 8.5 µM. 2,500 compounds, 25% hits. AID 687007; in the data active = inhibition above about 13%
COUP-TFII conf: confirmation of human COUP-TFII (NR2F2) inhibitors; shares compounds with NR2F2 inh; HEK293 NGFI-A luciferase reporter, luminescence; AID 687008; 2,500 compounds, 45% hits; inhibition, % at 8.5 µM;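 active = mean inhibition over three repeats above a set limit taken from the earlier primary screen, cut at about 38% in these data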;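 note: 100% = cells given the luciferase reporter alone without the COUP-TF2 vector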
Active calls of the source: *; . = not tested or not shown.

SMILES | NR5A2 inv ag | NCOA2 inhibitor | SRC1 inh | Gli-Sufu block | SRC3 inh | NR2F2 inh | VP16 Luc counter | COUP-TFII conf
O=C(/C=C/c1cccnc1)/C=C/c1cccnc1 | 37 | 52* | -51 | 7 | -12 | 59* | 38* | 20
Cc1nn(Cc2ccccc2)c(C)c1NC(=O)CSc1nc(C2CC2)nc2c1cnn2-c1ccccc1 | 10 | 13 | -10 | 0 | 9 | -20 | . | .
COc1ccc(NC(=O)c2cc(CC(C)C)nc3ccccc23)cc1 | -33 | -29 | 22 | -15 | 0 | 42* | -6 | 22
COc1ccc(C(=O)Nc2ccc(C)c(S(=O)(=O)N3CCCCCC3)c2)cc1 | 7 | 7 | 16 | 19 | 5 | 46* | 0 | 20
Cn1c(=O)n(C)c2cc([N+](=O)[O-])c(N3CCN(C(=O)c4ccccc4Br)CC3)cc21 | 15 | 3 | 14 | 9 | 13 | 28 | . | .
CC(C)NC(=O)C1(C)CCCCN1Cc1ccc(OCc2ccccc2)cc1 (stereo not drawn) | 29 | 18 | 0 | . | 13 | 41* | -17 | 14
COC(=O)c1cc2c(c3c4cc(F)ccc4n(S(=O)(=O)c4ccc(C)cc4)c13)C(=O)N(Cc1ccccc1)C2 | . | -12 | . | . | . | 11 | . | .
COc1c(C(O)CC(C)C)ccc2c1C(=O)OCc1cc(C)cc(O)c1O2 (stereo not drawn) | 12 | 8 | 17 | 9 | 15 | 38* | 2 | 19
CC(=O)c1cccc(NC(=O)N2CCCCCC2)c1 | -13 | 0 | -7 | -7 | 15 | -10 | . | .
CCCCc1nnn2c1C1c3cc(Br)ccc3CCN1C(=O)C2 (stereo not drawn) | . | -6 | . | . | . | -5 | . | .
C=CCN(c1ccccc1)S(=O)(=O)c1cccc(C(=O)NC2CCN(Cc3ccccc3)CC2)c1 | 19 | 3 | 15 | 41 | 21 | 58* | 3 | 44*
Cc1ccc(OCc2nnc(SCC(=O)Nc3ccccc3-c3ccccc3)n2Cc2ccco2)cc1 | . | -1 | . | . | . | 7 | . | .
COc1ccc(S(=O)(=O)NC2CCCCC2)cc1C(=O)N1CCCCC1 | 12 | 8 | -3 | -4 | 14 | 15 | . | .
O=C(NCC1CCN(C(=O)C(=O)c2cccs2)CC1)c1ccc2ccccc2c1 | . | 20 | . | . | . | 10 | . | .
O=C(NCC1CCN(Cc2ccc(Cl)cc2)CC1)C1CCCN(c2ncnc3c2nc2n3CCCCC2)C1 (stereo not drawn) | 24 | 31 | 3 | 45 | 27 | 58* | 8 | 34
CCOC(=O)C1=C(C)N(Cc2ccccc2)C(=O)NC1c1ccccc1OS(=O)(=O)c1ccccc1[N+](=O)[O-] (stereo not drawn) | 38 | 12 | 20 | 12 | 14 | 47* | 1 | 34
COc1ccc(NS(=O)(=O)c2ccc(O)c(NC(=O)c3ccc(S(=O)(=O)N4CCCCCC4)cc3)c2)cc1 | -3 | 4 | 11 | 3 | 8 | -1 | . | .
CN(C)NC1=CC(=[N+]2CCCC2)CC(C)(C)C1 | 6 | -4 | -2 | 1 | 24 | -14 | . | .
Cc1[nH]nc2ncc(C(=O)c3ccccc3O)cc12 | 18 | 46 | 51 | -11 | 45 | 38* | 15* | 32
CCCCC(=O)Nc1cccc(-c2csc(-c3ccccc3)n2)c1 | -38 | -27 | -17 | -38 | -22 | -10 | . | .
O=C(NCc1cccnc1)c1ccc(-c2ccc(F)c(F)c2)c2ccoc12 | 20 | 28 | 11 | . | -7 | 68* | 3 | 49*
NS(=O)(=O)c1ccc(CCNC(=O)CN2CCC(Cc3ccccc3)CC2)cc1 | 17 | 22 | 17 | 25 | 19 | 38* | -4 | 12
Cc1nc2c(-c3ccc(F)cc3)cnn2c(N)c1-c1ccccc1 | 63 | 70* | 70* | 41 | 71* | 82* | 32* | 82*
O=[N+]([O-])c1ccc2nc(CNc3nc(N4CCOCC4)nc4c3ncn4-c3ccsc3)[nH]c2c1 | . | . | . | . | . | 58* | 28* | 48*
COc1cccc(N(C(=O)c2snc(C(N)=O)c2N)C(C(=O)NCC2CCCO2)c2cccs2)c1 (stereo not drawn) | -10 | -16 | 1 | -3 | -2 | 13 | . | .
SMILES | NR5A2 inv ag | NCOA2 inhibitor | SRC1 inh | Gli-Sufu block | SRC3 inh | NR2F2 inh | VP16 Luc counter | COUP-TFII conf
CCCCCCCn1c2c(c(=N)c3ccccc31)CCC2 | 79* | 9 | 40 | 89* | 64* | 74* | 25* | 75*
COC(=O)N1C[C@H](OCCCOCc2ccccc2)[C@H]2C[C@@H]1c1ccccc1O2 | . | -6 | . | . | . | 1 | . | .
CCOC(=O)c1sc2nc(CC(=O)OC)nc(NCCN(CC)CC)c2c1C | 7 | 7 | -24 | 2 | 13 | 7 | . | .
CN(C)S(=O)(=O)Oc1ccc(C(=O)Nc2cccc(C(F)(F)F)c2)cc1 | 1 | -1 | 11 | -3 | 9 | 54* | -20 | 16
CCN(c1ccccc1)S(=O)(=O)c1ccc(N2CCN(c3ccc(OC)cc3)CC2)nc1 | 10 | -13 | 1 | 24 | 9 | 3 | . | .
COc1ccc(NS(=O)(=O)c2cccc(C(=O)OCC(=O)N3CCN(c4ccc(OC)cc4)CC3)c2)cc1 | 3 | 8 | 1 | 20 | 12 | 39* | -9 | 15
O=C(NCc1ccccc1)[C@H]1CCCN1C(=O)[C@H]1CCCN1C(=O)c1ccccc1C(F)(F)F | . | 8 | . | . | . | -8 | . | .
CCOc1ccc2[nH]c(=O)c(CN(Cc3ccco3)C(=O)c3ccc(Br)cc3)cc2c1 | 5 | 9 | -4 | 6 | -1 | 10 | . | .
NC(=O)c1ccc(Br)c(S(=O)(=O)N2CCCCC2)c1 | -5 | 8 | 2 | 0 | 1 | 1 | . | .
COc1ccc(CN2C[C@@]3(O)CC[C@@H](O)[C@@H](OC)[C@@H]3[C@@](C)(O)[C@@H]2CC=C(C)C)cc1 | . | -11 | . | . | . | 2 | . | .
Cc1ccc(C(=O)NCCN2C(=O)C3C4C=CC(C4)C3C2=O)cc1 (stereo not drawn) | . | 8 | . | . | . | 0 | . | .
CCc1cc(-c2cnnn2Cc2ccc3ccccc3c2)ccc1-c1cn(CC(C)C)nn1 | -6 | 20 | -7 | . | -32 | -18 | . | .
CC(=O)c1cccc(NS(=O)(=O)c2ccc(NC(=O)N3CCCCC3)cc2)c1 | 39 | 24 | 14 | 46 | 32 | 56* | 14* | 44*
Cc1cc(/C=C2\SC(=S)N(C)C2=O)c(C)n1-c1ccc(O)cc1 | 72 | 73* | 80* | -27 | 81* | 84* | 68* | 98*
COC(=O)[C@]12C[C@H](CC(=O)NCc3cccc4ccccc34)C(=O)N(Cc3ccc(Cl)cc3Cl)C1=C[C@H](C(C)C)O[C@@H]2C1CC1 | . | 13 | . | . | . | 30 | . | .
CC[n+]1c(C)sc2c3ccsc3ccc21 | -12 | 16 | -8 | -7 | -2 | -7 | . | .
Cc1cc(C)nc(NC(N)=NCCc2ccccc2)n1 | 48 | 25 | 38 | 0 | 51 | 43* | -12 | 19
COc1cccc(CNCCN2CCOCC2)c1OC | 12 | -27 | -37 | -4 | 3 | -2 | . | .

High-throughput results (PubChem BioAssay)
